Compound activity: PubChem BioAssay, National Center for Advancing Translational Sciences (NCATS)
MCF10A rereplic – induces DNA re-replication in MCF 10a normal breast cells | AID 624296 | actives 2.9% (n = 350,000) | MCF 10A DNA re-replication, Hoechst nuclear intensity, 48 h | Potency, µM (highest dose often 46.1 µM), usual class: activators; note: nearly all actives have a fitted effect of over 50% in size
HT1080NT lethal – kills 2HG-producing HT-1080-NT fibrosarcoma cells; HT-1080-NT fibrosarcoma viability, CellTiter-Glo ATP luminescence, 48 h; Potency, µM (top dose mostly 46.1 µM), hits mostly cytotoxic; actives 1.6% (n = 360,000);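 note: NT is the 2HG producing partner of a matched IDH1 knockdown line; nearly all actives have a fitted effect of over 55% in size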
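HT-1080-NT; 750 cells/well; 5% FBS RPMI; 48 h compound, 37 degrees C; CellTiter-Glo luminescence; curve fitting and curve-class assignment.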
KB-3-1 tox – KB-3-1 parental cell cytotoxicity; KB-3-1 viability, CellTiter-Glo ATP luminescence, 72 h; Potency, µM (series often up to 46.1 µM), hits mostly cytotoxic; actives 1.4% (n = 400,000); AID 1347075; note: nearly all actives have a fitted effect of over 60% in size
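Cytotoxicity measured as CellTiter-Glo luminescence after 72 h at 37 C. Compound titrations were pinned onto drug-naive KB-3-1 parental adenocarcinoma cells grown in DMEM with 10% FBS, and normalized data fitted to concentration-response curves.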
KB-V1 MDR tox – kills drug-selected multidrug resistant KB-V1 cells; KB-V1 MDR cells viability, CellTiter-Glo, 72 h; Potency, µM (highest dose often 46.1 µM), usual class: cytotoxic; actives 3.4% (n = 400,000); AID 1347076; note: nearly all actives have a fitted effect of over 60% in size
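KB-V1, DMEM (no phenol red) + 10% FBS; cpd pin-transferred, titration series; 72 h, 37 degrees C; CellTiter-Glo, luminescence. Data normalized, curve-fit.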
SW480 rerep – DNA re-replication induction in SW480 cells. SW480 DNA re-replication, Hoechst DNA content imaging, 48 h. Potency, µM (titrated, usually from 46.1 µM), actives largely listed as activators. actives 1.8% (n = 340,000). AID 624297; note: nearly all actives have a fitted effect of over 55% in size
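Image-based DNA-content assay: after two days of treatment, nuclei were labelled with the DNA dye Hoechst and imaged, and hits were compounds raising the count of nuclei showing high fluorescence intensity.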
HT1080 IDH1KD tx – kills HT-1080 cells with IDH1 knockdown | HT-1080 IDH1 knockdown viability, ATP luminescence, 48 h | Potency, µM (highest dose often 46.1 µM), hits mostly cytotoxic | AID 686971 | actives 2% (n = 360,000)
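After a 2 h attachment period, IDH1KD HT-1080 cells took pin-transferred compound for 48 h at 37 °C; ATP-based luminescence after 10 min room-temperature reagent incubation reported viability.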
Numbers stand for hits; i = inactive; ? = inconclusive; nt = not tested or not shown; [ ] = remark or other dose. Sampled rows, rich in hits. Any-hit rate of the full collection: about 8%. Calls come from the whole dose curve; as a rule, active = well fitted curve in the direction sought with a large enough effect; inconclusive = small, poorly fitted or top-dose-only effect, or another doubt; inactive = no such curve, though single readings can be large; an effect the other way counts as inactive or inconclusive.

SMILES	MCF10A rereplic	HT1080NT lethal	KB-3-1 tox	KB-V1 MDR tox	SW480 rerep	HT1080 IDH1KD tx
CC1(C)CCC[C@]2(C)[C@H]3Cc4cc(O)ccc4O[C@]3(C)CC[C@@H]12	12µM	?	i	i	i	?
CCOC(=O)c1c(C)[nH]c(C(=O)OCC(=O)N2CCc3ccccc32)c1C	i	i	i	i	i	i
CCCCCCN1CCN(C2CN(Cc3cn(Cc4ccc(C)cc4)nn3)S(=O)(=O)C2)CC1 (stereo unspecified)	nt	i	i	?	nt	23µM
Cc1ccoc1C(=O)Nc1cccc2ccccc12	i	i	i	i	i	i
Cc1onc(-c2c(Cl)cccc2Cl)c1C(=O)NC1CCCCC1	i	i	i	i	i	i
CCOC(=O)c1cc2c(=O)n3cccc(C)c3nc2n(Cc2ccco2)c1=NC(=O)c1ccc(C)cc1	i	i	i	i	i	i
CC/C(=N\NC(=O)c1ccc(CN(C)S(=O)(=O)c2ccc(C)cc2)cc1)c1ccc(OC(F)F)cc1	i	i	?	14.6µM	?	i
COC(=O)Nc1nc2ccc(SC(C)C)cc2[nH]1	1.64µM	?	1.46µM	1.03µM	0.82µM	1.3µM
NC(N)=N/N=C/c1ccc(OCc2ccccc2Cl)cc1	i	12.6µM	?	i	13µM	15.8µM
COc1ccccc1-n1c(SCC(=O)NCc2ccc3c(c2)OCO3)nc2cc([N+](=O)[O-])ccc21	i	i	i	i	i	i
CCCOc1ccc(C(=O)Nc2nc(C)c(Cc3ccc4c(c3)OCO4)s2)cc1	?	i	?	i	?	?
CCOC(=O)N1CCN(C(=O)CN(CC)S(=O)(=O)c2cc(C)ccc2OC)CC1	i	i	i	i	i	i
CC(NC(=O)c1cc(COc2ccc3ncccc3c2)on1)c1ccc(F)cc1 (stereo unspecified)	i	i	?	i	i	?
COC(=O)c1ccc(CSc2nnc(CNC(=O)COc3ccc(Cl)cc3)o2)o1	i	i	i	?	i	i
CCOc1ccc(NC(=O)N(CCC(C)C)C2CCN(C(C)=O)CC2)cc1	i	i	i	18µM	i	i
CCCCn1c(N)c(N(CCC(C)C)C(=O)CCN2C(=O)C3CC=CCC3C2=O)c(=O)[nH]c1=O (stereo unspecified)	i	i	i	i	i	i
Cn1cccc1/C=C1\SC(=Nc2cccc(O)c2)NC1=O	9.2µM	?	?	i	i	14.6µM
O=C(OCc1ccccc1)N1CCC2CC1c1cc(Cl)ccc12 (stereo unspecified)	?	i	i	i	i	i
OC(CNCc1ccccc1)c1ccccc1 (stereo unspecified)	i	i	i	i	i	i
CCOc1ccc(/C=N/NC(=O)c2[nH]ncc2Br)c(O)c1	?	7.31µM	i	?	?	5.17µM
NNC(=O)c1c(O)c2cccc3c2n(c1=O)CCC3	21µM	i	i	?	i	i
CCCn1c(NC(=S)Nc2ccccc2)nc2ccccc21	?	i	?	16.4µM	nt	i
CCCNC(=O)C1CCN(c2ccc(S(=O)(=O)N3CCOCC3)cc2Cl)CC1	i	i	i	?	i	i
CCN(Cc1ccccc1)C(=O)c1cc2cc(OC)c(OC)cc2[nH]1	i	i	i	i	i	i
Cc1c(C)c(C)c(C(=O)CCc2cccc(NC(=O)CCC(=O)O)c2)c(C)c1C	i	i	i	i	i	i
SMILES	MCF10A rereplic	HT1080NT lethal	KB-3-1 tox	KB-V1 MDR tox	SW480 rerep	HT1080 IDH1KD tx
CCOC(=O)C1CCCN(C(=O)Cc2ccc(OC)c(OC)c2)CC1 (stereo unspecified)	nt	i	?	21µM	nt	i
O=C(NCCC1=CCCCC1)c1ccc(Br)o1	i	i	i	i	i	i
O=c1cc(-c2cccc(F)c2)[nH]c2ccccc12	1.3µM	1.84µM	0.366µM	?	1.3µM	1.46µM
CCNC(=O)NC(=O)CSc1nc2ccccc2n1CC(C)C	i	i	i	2.91µM	i	i
CN(C)c1ccc(-c2csc(C(C)(O)c3cccc(F)c3)n2)cc1 (stereo unspecified)	nt	26µM	i	?	nt	?
O=C(Nc1ccc(OC(=O)c2ccco2)cc1)c1ccco1	i[0.0737 µM]	i	i	i	i	i
CCCN(CC(=O)Nc1ccccc1OC)C(=O)c1ccc2[nH]c3c(c2c1)CC(C)CC3 (stereo unspecified)	?	i	?	16µM	i	i
CCOC(=O)N(NC(=O)C(O)(c1ccccc1)c1ccccc1)c1ccccc1	i	i	i	i	2.9µM	i
CCN(CC)c1ccc(N=Cc2ccc(N(CC)CC)cc2O)cc1	i	i	?	i	?	i
COc1cc(/C=C(/C(=O)c2cccs2)c2nc3ccccc3[nH]2)ccc1O	4.1µM	7.9µM	?	16µM	7.3µM	5µM
Cn1c(C(=O)NCCCN2CCN(c3ccccc3F)CC2)cc2c(=O)[nH]c3ccccc3c21	23µM	i	i	?	i	i
COc1ccc(NCC(=O)Nc2ccccc2C#N)cc1Cl	i	i	i	i	i	i
O=S(=O)(NCc1ccc(F)cc1)c1ccc2[nH]c3c(c2c1)CCCCC3	nt	nt	i	i	nt	nt
O=[N+]([O-])c1ccc(O)c(/C=N/NC2=NS(=O)(=O)c3ccccc32)c1	i	i	i	i	?	i
Cc1cccc(-n2cc(CNCCc3nc(C)cc(C)n3)c(-c3cccc(F)c3)n2)c1	4.1µM	?	i	i	23µM	?
COc1cc(/C=N/NC(=O)COc2cccc(F)c2)ccc1OS(=O)(=O)c1ccc(C)cc1	?	i	?	5.8µM	?	?
CCOc1cc(CNCCSc2nnnn2C)cc(Br)c1OCc1ccccc1	15µM	?	?	?	?	?
N#Cc1sc2nc(-c3cccs3)cc(-c3ccc(F)cc3)c2c1N	?	i	i	i	?	i
Cc1ccc2c(c1)-c1c(ssc1=S)C(C)(C)N2C(=O)CSc1nncn1C	i	i	?	?	i	i
Cc1ccc(C2CC(c3cccs3)=NN2C(=O)CCl)cc1 (stereo unspecified)	?	4.61µM	?	?	?	4.11µM
O=C(NC1CCCCC1)c1cccc2c1C(=O)c1ccc(-c3ccc(OC(F)(F)F)cc3)cc1S2(=O)=O	0.92µM	i	i	i	i	i
CC1=NN(c2cccc(C(=O)O)c2)C(=O)/C1=C\C=C\c1ccco1	?	i	i	i	?	i
CCOC(=O)CN1N=C(/C=C/c2ccc(C(C)C)cc2)CCC1=O	i	i	7.3µM	2.3µM	i	i
O=C(NN1C(=O)c2ccccc2NC1c1ccco1)c1ccc(Br)cc1 (stereo unspecified)	i	i	i	i	i	i
O=C(NCCN1CCOCC1)c1cc(Cl)ccc1Cl	i	i	i	i	i	i
CCc1nc(C)cc2c1sc1ccccc12	?	i	i	i	?	i
COCCCNCCOCCOc1ccc(Cl)cc1C(C)(C)C	18µM	i	i	18µM	?	?
COc1ccc(N(CC(=O)N/N=C/c2ccc(-c3ccc([N+](=O)[O-])cc3)o2)S(=O)(=O)c2ccc(C)cc2)cc1	?	i	i	i	9.2µM	i
Cc1ccccc1-c1noc(-c2cc(-c3ccc(F)cc3)n[nH]2)n1	nt	nt	i	i	nt	nt
